# AMA1 RON2 block: inhibitors of Plasmodium falciparum AMA1-RON2 interaction. AlphaScreen AMA1-biotinylated RON2 peptide binding. Potency, µM (doses to about 58.2 µM), without a hit: at the highest dose activity change, negative = inhibition, usual class: inhibitors. actives 0.2% (n = 360,000). AID 720542;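 also: potency is read from the fitted curve at half-maximal effect; 0% = vehicle wells and -100% = peptide control; nearly all actives have a fitted effect of over 45% in size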
#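 AMA1 (3D7) with his tag at 25 nM final met compounds first, then biotinylated RON2 peptide at 25 nM; detection used donor plus acceptor beads, 10 µg/mL apiece, read by AlphaScreen after 30 min at room temperature.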
# AmpC detergent: AmpC beta-lactamase inhibition with detergent present; Potency, µM (series often up to 114 µM), without a hit: top-dose activity change, negative = inhibition, actives largely listed as inhibitors; actives 0.041% (n = 370,000); P00811; AID 485294; AmpC hydrolysis of nitrocefin, absorbance 480 nm, 0.01% Triton;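 also: potency is read from the fitted curve at half-maximal effect; 0% = no-compound wells and -100% = no-enzyme wells; nearly all actives have a fitted effect of over 25% in size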
# Target sequence (P00811 whole entry, looked up): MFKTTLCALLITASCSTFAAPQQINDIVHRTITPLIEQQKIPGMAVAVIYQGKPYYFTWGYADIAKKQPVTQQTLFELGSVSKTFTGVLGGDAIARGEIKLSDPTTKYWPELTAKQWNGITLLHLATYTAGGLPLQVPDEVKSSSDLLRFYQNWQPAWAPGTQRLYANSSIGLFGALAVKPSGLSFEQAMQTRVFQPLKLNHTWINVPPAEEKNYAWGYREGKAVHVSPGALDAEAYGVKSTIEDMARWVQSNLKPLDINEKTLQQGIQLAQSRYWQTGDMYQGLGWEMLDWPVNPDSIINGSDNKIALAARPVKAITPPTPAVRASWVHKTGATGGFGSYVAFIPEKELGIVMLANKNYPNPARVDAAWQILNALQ
#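 AmpC (5.3 nM in the dispensed reagent) in 20 mM phosphate pH 7.0 with 0.01% (detergent screen) or 0.0001% Triton X-100 was preincubated with compounds for 15 min at room temperature. Nitrocefin was then added from an 800 uM solution, and hydrolysis was followed at 480 nm.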
# Shiga toxin inh: inhibitors of Shiga toxin in Vero cells. Vero cells, Shiga toxin protein synthesis inhibition reporter. inhibition, % at 38.7 µM. actives 9.2% (n = 290,000); in the data active = inhibition mostly above about 28%, no sharp cut-off; inactive = mostly below about 43%; also: 0% is about no effect
# SARS PLpro yeast: blocks SARS-CoV papain-like protease in a yeast assay. actives 0.19% (n = 330,000). S. cerevisiae expressing SARS-CoV PLpro, growth rescue. AID 485353. Potency, µM (top dose mostly 32.9 µM), inactives show at the highest dose activity, positive = growth rescue, usual class: activators; calls by dose curve; also: potency is read from the fitted curve at half-maximal effect; 0% is about no effect; nearly all actives have a fitted effect of over 55% in size
# AmpC no deterg: inhibitors of E. coli AmpC beta-lactamase without detergent; AmpC nitrocefin hydrolysis, absorbance 480 nm, 0.0001% Triton; actives 0.52% (n = 330,000); AID 485341; Potency, µM (doses to about 57.1 µM), for the others: top-dose activity change, negative = inhibition, usual class: inhibitors;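 also: potency is read from the fitted curve at half-maximal effect; plate controls were no compound for no effect and no enzyme for full effect; nearly all actives have a fitted effect of over 20% in size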
#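 20 mM phosphate pH 7.0 + 0.01% (detergent screen) or 0.0001% Triton X-100; 5.3 nM AmpC reagent; cpd preinc 15 min RT; nitrocefin (800 uM stock) to start; A480 q20 s × 4 min; Activity was normalised to no-enzyme and no-compound control wells.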
# CHX counter: counter-screen hit for Shiga toxin inhibitors, cycloheximide | cell reporter, cycloheximide protein synthesis inhibition counterscreen | max response, % | actives 12% (n = 300,000) | AID 2314; in the data active = max response mostly above about 13%, no sharp cut-off; inactive = mostly below about 14%; also: read at 38.3 µM for the half of the compounds with a filed dose; 0% is about no effect
# The depositor's hits bear a star; ? = inconclusive; . = no result given; [ ] = another dose, or the depositor's remark. This excerpt belongs to a sample that is enriched for hits. Unless noted, calls follow the shape of the dose curve; as a rule, active = well fitted curve in the direction sought with a large enough effect; inconclusive = small, poorly fitted or top-dose-only effect, or another doubt; inactive = no such curve, though single readings can be large; an effect the other way counts as inactive or inconclusive.
SMILES,AMA1 RON2 block,AmpC detergent,Shiga toxin inh,SARS PLpro yeast,AmpC no deterg,CHX counter
Cc1cc(C)n(C(=O)CCCC(=O)n2nc(C)cc2C)n1,0%,-13%,-5,-1%,7%,-3
COC(=O)c1cccc(-n2c(C)cc(C=O)c2C)c1C,-3%,-5%,49*,-15%,-4%,19*
CCCN(/C=N/c1sc2c(c1C#N)CCCCC2)CCC,-4%,-5%,18,14%,-10%,16
CCN(CC)S(=O)(=O)c1cccc(C(=O)Nc2ccc(Cl)cn2)c1,38%,?,99*,-4%,-14%,26*
Cc1cccc(NC(=O)NC(=O)c2ccccc2)n1,-1%,-2%,74*,-8%,-2%,20
C[C@@H]1C[C@@H]2OC(=O)[C@]3(C)[C@H]2[C@@H](OC3(C)O)[C@]2(C)C(=O)CC[C@H]12 (stereo not given in full),.,4%,19,0%,-5%,-6
COc1cccc(C(=O)NN/C(C)=C/C(=O)C(F)(F)C(F)(F)C(F)(F)F)c1,87%,?,66*,13%,-30%,25*
COc1ccc(NC(=O)Nc2ccccc2OC)cc1,0%,-6%,61*,-21%,-47%,40*
COc1ccc(C2C(C(C)=O)=C(O)C(=O)N2c2cccnc2)c(OC)c1 (stereo not given),-3%,5%,7,0%,-11%,-4
COc1ccc(C2c3c(oc4ccc(Cl)cc4c3=O)C(=O)N2CCN2CCOCC2)cc1 (stereo not given),5%,1%,32,5%,86%,13*
COc1ccc(/C=C/C(=O)Nc2ccccc2C(F)(F)F)cc1,24%,?,59*,-5%,-6%,24*
C=CCN1C=C/C(=C\C=C(C#N)C#N)c2ccccc21,14µM*,-15%,5,-30%,-14%,2
COc1ccc2cc3cc(C(=O)NC4CC4)sc3nc2c1,-14%,2%,57*,0%,-26%,48*
O=C(O)C1CCC(CNS(=O)(=O)c2ccc(Cl)cc2)CC1 (stereo not given),4%,-3%,-8,1%,-8%,-2
CCNc1c(NS(=O)(=O)c2ccc(OC)c(Cl)c2)c(=O)oc2ccccc12,-1%,?,-4,-12%,-15%,6
C=C1CCN([C@@H](CC(C)C)C(=O)NCc2ccc(OC)cc2)S(=O)(=O)c2ccccc21,0%,.,.,.,.,.
CC(C)n1c(CN(C)c2ccccc2)nc2ccccc21,-14%,1%,-4,13%,-6%,7
O=C(NC(=S)Nc1ccccc1F)c1ccc(Br)o1,12%,?,124*,1%,4%[2.29 µM],33*
O=C(NN=Cc1ccccc1Cl)c1cccc2ccccc12,17%,.,.,.,.,.
CCc1ccc2oc(-c3ccc(OC)cc3)cc(=Nc3cccc(C(=O)O)c3)c2c1,-3%,6%,137*,-10%,22%,58*
Cc1ccc(SC2=C[C@@]3(O)CC[C@@H](O)[C@@](Sc4ccc(C)cc4)(C2=O)[C@H]3O)cc1,0%,.,.,.,.,.
CN(C)CCN(C(=O)c1ccc2c(c1)OCCO2)c1nc2cc3c(cc2s1)OCO3,-23%,0%,71,1%,96%,55*
Cc1ccc(-c2nc(C3CCCN(S(=O)(=O)c4ccc(C)cc4)C3)no2)cc1 (stereo not given),-2%,?,-12,-9%,-4%,-4
O=C(Nc1ccccc1)c1[nH]ncc1[N+](=O)[O-],39%,0%,25,0%,-14%,7
O=C(NCCc1ccccn1)C(F)(F)C(F)(F)C(F)(F)C(F)(F)C(F)(F)C(F)F,28%,?,-5,5%,14%,14*
SMILES,AMA1 RON2 block,AmpC detergent,Shiga toxin inh,SARS PLpro yeast,AmpC no deterg,CHX counter
Clc1ccc(-c2nc3ccccn3c2CN2CCCCC2)cc1,12%,1%,40,5%,-22%,19*
COc1ccc(-c2csc(NC(=O)CSc3n[nH]c(C)n3)n2)cc1,0%,-3%,108*,-3%,-24%,31*
CCOc1ccc(NC(=S)NC(=O)Cc2ccccc2)cc1,34%,3%,9,15%,-44%,9
Cc1ccc(OCc2cc(C(=O)NCCn3cccn3)no2)cc1C,15%,?,48*,2%,37%,22
COc1cccc(C(=O)Nc2cccc(NC(=O)c3cccs3)c2)c1,-2%,2%,19,-5%,?,11*
CCN(CC)c1ccc(/C=N/NC(=O)Cc2cccs2)cc1,-9%,-11%,31,-18%,-26%,33*
O=C(NC1CCCc2ccccc21)c1ccc(=O)[nH]c1 (stereo not given),0%,-11%,1,-1%,9%,6
O=C(NC1CCCC1)C1CC(c2ccc(F)cc2)=NO1 (stereo not given),21%,2%,69*,-2%,-2%,42*
CCCCn1c(C)c(C(=O)OCC)c2c(CN3CCCC3)c(O)ccc21,5%,-13%,18,2%,69%,1
Cc1ccc(-c2nnc(-c3ccc(NC(=O)c4ccco4)cc3)o2)cc1,7%,?,19,-9%,-18%,2
O=C(C[n+]1cc(-c2ccc(Cl)cc2)n2c1CCCCC2)c1ccccc1,-15%,0%,52*,-1%,37%,26*
Cc1ccccc1OC1CCN(C(=O)c2cc(COc3ccccc3)on2)CC1,20%,6%,12,-7%,-9%,15
Cc1nnc(NC(=O)c2ccccc2Br)s1,-6%,?,92,?,-4%,24*
CC(/C=C/c1ccccc1F)=N\NC(=O)c1ccc(Cl)cc1,76%,2%,29,-1%,-22%,14*
COc1cccc(NC(=S)Nc2cc(C)cc(C)n2)c1,16%,8%,56*,2%,-19%,49*
Cc1cn(C)c(CC(=O)N2CCN(c3cccc(Cl)c3)CC2)c1C(=O)O,.,6%,.,.,.,.
Cc1ccc(-c2noc(Cn3cc(S(=O)(=O)N4CCCC4)ccc3=O)n2)cc1,10%,-7%,.,-31%,-28%,.
CC(C)(C)c1ccc(/C=C/C(=O)N2CCOCC2)cc1,-2%,-3%,113*,18%,41%,66*
CC(=O)N1c2ccc(S(=O)(=O)N3CCCC(C(=O)NCc4ccccc4)C3)cc2CC1C (stereo not given),-10%,-4%,12,-1%,59%,-3
O=C(CCc1ccccc1)NC(=S)Nc1cccc(C(=O)O)c1,-13%,5%,103*,5%,-22%,58*
CC(=O)c1ccc(OCC(O)CN2CCN(CC(O)COc3ccc(C(C)=O)cc3)CC2)cc1 (stereo not given),2%,0%,-3,-25%,-10%,-2
COc1ccc(CNC(=O)C2CC(c3ccccc3[N+](=O)[O-])=NO2)cc1 (stereo not given),7%,-2%,65*,?,-9%,29*
COc1cc(OC)cc(C(=O)Nc2ccc(N(C)C)c3ccccc23)c1,0%,-1%,-15,-6%,-16%,1
c1ccc(-c2nc(NCC3CCCO3)c3oc4ccccc4c3n2)cc1 (stereo not given),-6%,-12%,1,-14%,15%,-4
O=C1NCCN/C1=C\C(=O)c1ccc(Cl)cc1,2%,11%,67*,-6%,-23%,55*
